# An excerpt weighted towards active compounds, which were near 4.8% of everything screened.
# ssDAF-12 act = activators of S. stercoralis DAF-12 nuclear receptor; HEK293 ssDAF-12/GRIP1 lit1-tk-luc reporter, luminescence; % of 3 µM dafachronic acid response; activation, % at 6.8 µM; 1% of 370,000 active; AID 652126;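 active = activation above the mean over all tested compounds plus 3 SD, cut at about 0.9% in these data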
# SMARCA2 act = activators of SMARCA2 function; MG213 cells, MMTV-luciferase reporter, dexamethasone, overnight; activation, % at 9.1 µM; 1% of 370,000 active; AID 652017; in the data active = activation above about 7.8%
# hcDAF12 agonist = H. contortus DAF-12 activation, primary screen. HEK293 hcDAF-12 lit1-tk-luc reporter, luminescence; 0% DMSO, 100% Δ7-dafachronic acid. AID 652067. 1.4% of 370,000 active. activation, % at 6.8 µM;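 active = activation above the mean of all tested compounds plus 3 SD, cut at about 5.5% in these data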
# DAX1 inh-1 = inhibitors of human orphan nuclear receptor DAX1 (NR0B1); HEK293 Gal4-DAX1 luciferase reporter, luminescence; inhibition, % at 6.75 µM; 0.99% of 340,000 active;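 active = inhibition above the mean over all tested compounds plus 3 SD, cut at about 4.2% in these data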;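 note: inhibition shows as a rise in luminescence from relieved DAX1 repression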
# hgDAF-12 ag = agonists of H. glycines DAF-12 nuclear receptor; HEK293 GAL4-hgDAF12 UAS-luciferase reporter, agonist luminescence; normalized to butyrate control; activation, % at 6.8 µM; 1.8% of 370,000 active; AID 687014;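 active = activation above a cutoff set at the mean of all screened compounds plus 3 SD, cut at about 10% in these data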
# DAX1 inh-2 = blocks DAX1 repression of SF-1 activated StAR promoter; 1.1% of 370,000 active; inhibition, % at 6.8 µM; HEK293T StAR-luciferase reporter, SF-1/DAX-1 repression relief;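 active = inhibition above the mean over all tested compounds plus 3 SD, cut at about 3.6% in these data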;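 note: higher inhibition means more luminescence from relief of DAX-1 repression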
# DAX1 inh confirm = NR0B1 (human) inhibition, confirmation; shares compounds with DAX1 inh-2; inhibition, % at 6.8 µM; 87% of 2,400 active; HEK293T StAR-promoter luciferase reporter, SF-1/DAX-1 repression;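 active = inhibition above the average of every tested compound plus 3 SD, cut at about 3.8% in these data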;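 note: active compounds raise luminescence by relieving repression of the StAR reporter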
# Target sequence (P51843 whole entry, looked up): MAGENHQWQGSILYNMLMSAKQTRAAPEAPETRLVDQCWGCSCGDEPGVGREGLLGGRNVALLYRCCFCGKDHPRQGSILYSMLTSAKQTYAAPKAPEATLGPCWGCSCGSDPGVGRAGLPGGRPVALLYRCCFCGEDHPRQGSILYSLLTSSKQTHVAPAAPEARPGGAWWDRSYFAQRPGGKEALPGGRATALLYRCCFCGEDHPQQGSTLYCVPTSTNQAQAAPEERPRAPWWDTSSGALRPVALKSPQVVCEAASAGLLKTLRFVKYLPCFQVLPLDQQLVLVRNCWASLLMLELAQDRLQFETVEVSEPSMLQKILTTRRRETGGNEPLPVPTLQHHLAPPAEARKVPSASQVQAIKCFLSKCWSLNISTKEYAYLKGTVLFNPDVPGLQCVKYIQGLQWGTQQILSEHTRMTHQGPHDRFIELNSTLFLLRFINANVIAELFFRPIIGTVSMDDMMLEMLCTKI
# SF1 AF2mut Luc = counter-screen for DAX1 inhibitors: nonselective inhibitors with SF-1 AF2 mutant | shares compounds with DAX1 inh-2 | 78% of 2,400 active | AID 652136 | inhibition, % at 6.8 µM | HEK293 StAR-luciferase, luminescence;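 active = inhibition above the mean of all tested compounds plus 3 SD, cut at about 3% in these data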
# A number is an active result; n = inactive; x = not tested or not shown.
SMILES,ssDAF-12 act,SMARCA2 act,hcDAF12 agonist,DAX1 inh-1,hgDAF-12 ag,DAX1 inh-2,DAX1 inh confirm,SF1 AF2mut Luc
O=C(Cn1nnc(-c2ccc3c(c2)OCO3)n1)Nc1ccccc1C(=O)O,n,n,n,n,n,4.9,n,3.1
COC(=O)c1cc2n(n1)CCN(Cc1ccccc1Cl)C2=O,n,n,n,n,n,n,x,x
O=C(c1ccc2oc(CCCc3ccccc3)nc2c1)N1CCCC1,1.0,n,5.8,n,11,9.0,9.5,6.9
O=C(Nc1nnc(-c2ccco2)s1)c1ccccc1,n,n,6.5,n,11,6.6,16,6.2
Cc1ccn2cc(-c3ccc(NC(=O)c4ccco4)cc3)nc2c1,n,n,n,n,11,5.0,11,8.6
Cn1cccc1/C=N/NC(=O)c1cccs1,n,n,n,n,11,5.5,5.7,3.7
S=C(Nc1ccc(Cl)cc1)OC1CCC12CCC(c1ccccc1)CC2 (stereo unspecified),n,n,n,x,n,n,x,x
COC(=O)[C@]12C[C@H](CC(=O)NCCC(C)C)C(=O)N(Cc3ccc4c(c3)OCO4)C1=C[C@H](COCc1ccccc1)O[C@@H]2C,n,n,n,x,n,n,x,x
Cc1ccc(C(=O)NCCC(=O)N2CCOCC2)cc1,n,n,n,n,n,10,6.3,3.3
CC(=O)c1cc(C(=O)Nc2ccc3ccccc3c2)c(C)o1,n,n,n,n,n,n,x,x
COC(=O)C1CN(Cc2ccc(Cl)cc2)CCS(=O)(=O)N1Cc1cn(Cc2ccc(Cl)cc2)nn1 (stereo unspecified),n,n,n,x,n,n,x,x
CCC(=O)C1CCCN(C(=O)c2ccc3nc(-c4cccc(OC)c4)oc3c2)C1 (stereo unspecified),n,n,n,n,n,7.0,8.3,5.7
O=[N+]([O-])c1ccccc1/C=N/Nc1nccnc1Cl,n,n,n,n,n,n,x,x
Cc1ccc(O)c(N=Nc2ccccc2)n1,n,n,n,n,12,5.6,10,6.5
O=C(C(=O)N1CCC(CNC(=O)c2cccs2)CC1)c1cc2ccccc2o1,n,n,n,x,n,n,x,x
COc1ccc(-c2nc3ccccc3[nH]2)cc1,n,n,5.8,n,12.1,6.8,15.3,6.1
Cc1ccccc1N(C)C(=O)Cn1nnc(-c2ccccc2F)n1,n,n,n,x,n,n,x,x
O=C(O)CCc1nc(-c2cccs2)no1,n,n,n,n,n,n,x,x
CCC1CCc2sc(C(=O)NCC3CCCO3)cc2C1 (stereo unspecified),n,7.9,n,n,11,10,7.3,3.5
COC(=O)C1=C(C)N(Cc2cccc(C(F)(F)F)c2)C(=NCc2ccc(OC)cc2)NC1c1ccc(F)cc1 (stereo unspecified),n,n,n,x,n,n,x,x
CC(=O)Nc1ccccc1NC(=O)C/C(C)=N/NC(=O)c1ccccn1,n,n,7.5,n,n,4.6,n,3.4
Cc1[nH]c2ccc(C(=O)N3CCCC3)cc2c1C,n,n,n,n,n,n,x,x
COC[C@@H](O)[C@H]1OCc2cc(OC)ccc2[C@@H]1/C=C/c1ccccc1,n,n,n,x,n,n,x,x
O=C(NC1CCCCC1)c1cc(Cl)nc2ccccc12,n,n,n,n,n,n,x,x
CCOc1ccc(-c2cn3ccccc3n2)cc1,n,n,5.8,n,n,9.9,14,4.4
SMILES,ssDAF-12 act,SMARCA2 act,hcDAF12 agonist,DAX1 inh-1,hgDAF-12 ag,DAX1 inh-2,DAX1 inh confirm,SF1 AF2mut Luc
COc1ccc(-c2sc3ccccc3c2-c2ccc(OC)cc2F)cc1,n,n,n,x,n,5.3,n,n
Cn1ccnc1SCC(=O)Nc1ccc2ccccc2c1,1.2,n,n,n,n,5.7,10,6.3
CCOC(=O)C1CCCN(C(=O)c2ccc3oc(CCc4ccccc4)nc3c2)C1 (stereo unspecified),n,n,n,n,n,n,x,x
C(=NNc1ccc2ccccc2n1)c1ccccn1,n,n,5.9,x,11,4.8,n,n
FC(F)(F)c1ccc(Cn2ccc3ccc(-c4ccc5ccn(Cc6ccc(C(F)(F)F)cc6)c5c4)cc32)cc1,n,n,n,x,n,n,x,x
CN(C)c1ccc(-c2nc3ncc(Cl)cc3[nH]2)cc1,n,n,n,x,n,n,x,x
N#CCCN(C(=O)COC(=O)c1ccc2ccccc2n1)c1ccccc1,n,n,n,n,n,n,x,x
CCCCC[C@H](C)N1C[C@H](COCc2ccccc2)Oc2cc(N3CCC[C@@H]3COC)ccc2S1(=O)=O,n,n,n,x,n,5.4,n,n
CCc1cccc2c(C(=O)CN3C(=O)NC4(CCc5ccccc54)C3=O)c[nH]c12 (stereo unspecified),n,n,n,n,n,12.4,5.9,n
O=C(CSc1nnc(-c2ccccc2Cl)o1)Nc1ccccn1,n,n,n,n,11,6.1,17,6.7
Cc1nc(N2CCCCC2C)c2nnn(Cc3ccccc3)c2n1 (stereo unspecified),n,n,n,x,n,n,x,x
O=C(Nc1ccc(Cl)cc1[N+](=O)[O-])c1ccc2c(c1)OCCO2,n,n,n,n,n,4.7,10.3,4.2
COc1ccccc1OCC(=O)NCCC1=CCCCC1,n,n,n,n,n,n,x,x
COC(=O)c1cc(-c2ccc(F)cc2OCc2ccccc2)c(=O)n2c1CCC2,n,n,n,x,n,n,x,x
CS(=O)(=O)N1CCC[C@]2(CC[C@@H](CCC#N)O2)C1,n,n,n,x,n,n,x,x
O=C(C1CC1)n1ccc2ccc(-c3ccc4ccn(Cc5ccccc5)c4c3)cc21,n,n,n,x,n,n,x,x
N/C(=N\OC(=O)c1cccc(Br)c1)c1ccc(Br)cc1,n,n,n,n,n,n,x,x
O=C(Nc1ccc(C(=O)N2CCCCC2)cc1)C1=CSCCO1,n,n,n,n,n,6.2,4.7,n
COC(=O)Cc1nnn2c1[C@@H](C)[C@@H](c1ccccc1Br)OC[C@@H]2c1ccccc1,n,n,n,x,n,n,x,x
Cc1cc2oc(=O)cc(COC(=O)c3n[nH]c4ccccc34)c2cc1C,n,n,n,n,n,n,x,x
Cc1cccc(-c2cc3nc4c(c(NCc5ccco5)n3n2)CCCC4)c1,n,n,n,n,12,5.0,5.4,3.1
COc1ccccc1OCCCC(=O)Nc1nnc(C2CCCO2)s1 (stereo unspecified),n,n,n,n,n,6.1,4.2,3.7
CCCc1ccc(OCc2ccc(C(=O)O)o2)c(OC)c1,n,n,n,n,n,n,x,x
O=C(CSc1n[nH]c(=O)n1C1CC1)Nc1ccccc1,n,n,n,n,n,11.3,n,n
O=C(CSc1nnc(-c2ccc(Cl)cc2)n1-c1ccccc1)NN=Cc1c[nH]c2ccccc12,n,n,n,x,n,n,x,x

# Source: PubChem (The Scripps Research Institute Molecular Screening Center)
